Source: PubChem BioAssay AID540308 (The Scripps Research Institute Molecular Screening Center, 2011)
The campaign covered roughly 360,000 compounds. About 3,500 (0.97%) were called active. Shown is part of a subset that was picked to be rich in actives. A number with no mark means an inactive call.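 How the source made its calls: active means activation above a per-plate cutoff, the mean activation of sample wells on that plate plus 3 SD (cut at about 8% in these data); inactive means the rest.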

Each compound was assayed against Melanocortin receptor 4 (Homo sapiens) (UniProt P32245) (assay: activators of MC4R beta-arrestin recruitment – cell-based, luminescence, agonist arm of biased-ligand search, primary screen (AID 540308)). Settings: U2OS MC4R beta-arrestin complementation, at 8.9 µM, hits give high values, percent of melanotan II response, DMSO zero.
Melanocortin receptor 4 (Homo sapiens), sequence (P32245 whole entry, looked up): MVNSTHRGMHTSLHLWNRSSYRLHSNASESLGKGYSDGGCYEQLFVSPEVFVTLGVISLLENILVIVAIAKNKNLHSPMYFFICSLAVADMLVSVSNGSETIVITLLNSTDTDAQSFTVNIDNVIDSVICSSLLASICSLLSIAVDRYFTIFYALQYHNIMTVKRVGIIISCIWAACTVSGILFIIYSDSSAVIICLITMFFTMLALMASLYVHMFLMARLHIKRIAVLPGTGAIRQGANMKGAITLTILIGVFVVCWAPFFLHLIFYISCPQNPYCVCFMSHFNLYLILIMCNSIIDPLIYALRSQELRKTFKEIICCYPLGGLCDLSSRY
For CCN(CC)C(=O)C1CCCN(Cc2cccc(Cl)c2)C1 (configuration not stated), the activation was -1.07%.
CCOC(=O)c1cccc(NC(=O)c2ccc(F)cc2F)c1 was tested, and the activation was -1.66%.
CC1(C(=O)NS(=O)(=O)c2ccc(C#N)cc2)CCN1C(=O)c1ccc(C2CCCCC2)cc1 (configuration not stated) showed an activation of -2.29%.
Work on COc1ccc(N2CCN(C(=O)CCc3nc(-c4ccc(C)cc4)no3)CC2)cc1 yielded an activation of -1.45%.
For Cc1cc(Br)ccc1NC(=O)CCCOc1cc(=O)n(C)c2ccccc12, the activation was -1.42%.
In the case of CC(=O)Nc1cc(-c2ccc(N3CCN(C)CC3)cc2)cn2c(-c3cccc(C(=O)N(C)C)c3)cnc12, the activation is reported as 0.62%.
Compound CC1(C(=O)NS(=O)(=O)c2cccs2)CCN1C(=O)Cc1ccc(-c2ccccc2)cc1 (configuration not stated) has an activation of 1.02%.
With O=C(CCCCCn1c(=S)[nH]c2cc3c(cc2c1=O)OCO3)N1CCN(c2ccc(F)cc2)CC1 the activation was 13.7% (active).
Cc1ccc(NC(=O)Nc2cc(-c3ccccc3)nn2C)cc1Cl was tested, and the activation was -0.42%.
Work on COc1ccc(OC)c(NC(=O)c2cc(-c3cc(F)ccc3OCC3CCCO3)n[nH]2)c1 (configuration not stated) yielded an activation of 2.25%.
Compound CN1CCN(c2ncc3c(n2)CC(c2ccccc2F)CC3=O)CC1 (configuration not stated) has an activation of -1.94%.
Work on CC(=O)c1ccc(-c2cnc3c(NC=O)cc(-c4cccc(NS(C)(=O)=O)c4)cn23)cc1 yielded an activation of -0.24%.
Work on O=C(NCCCNC(=O)c1ccccc1Cl)c1cnccn1 yielded an activation of 0.85%.
In the case of CC(OC(=O)c1ccc([N+](=O)[O-])cc1)C(=O)NCC1CCCCC1 (configuration not stated), the activation is reported as -1.32%.
CC(=O)Oc1ccc(Cn2c(C)c(C(=O)NCc3ccc(C#N)cc3)sc2=O)cc1 was tested, and the activation was 0.49%.
c1ccc(Cn2nnc3c(NCC4CC4)ncnc32)cc1 gave an activation of 2.35%.
With Cc1ccccc1CN1C(=O)c2ccccc2Sc2ccc(C(=O)NCCCN3CCOCC3)cc21 the activation was 3.09%.
With CCc1nc2ccc(C(=O)NCc3ccc(OC)cc3)cn2c1N(CC)Cc1cccc(Br)c1 the activation was -1.05%.
O=C1/C(=C\c2ccccc2Cl)SC(=S)N1CCC(=O)N1CCCc2ccccc21 gave an activation of -0.74%.
COc1ccccc1Cn1c(CO)nc2ccccc21 gave an activation of 1.82%.
For CC(=O)c1cccc(-c2cnc3c(NC=O)cc(-c4ccc(N(C)C)cc4)cn23)c1, the activation was 10% (active).
For Cc1ccc(C(=O)Nc2ccc(NC(=O)c3cccs3)cc2)c(C)c1, the activation was 13.3% (active).
In the case of CCc1ccc(CNC(=O)C2CCN(c3nnc(C)c4c(C)n(-c5ccc(C)cc5)nc34)CC2)cc1, the activation is reported as 26.2% (active).
Compound Cc1ccsc1/C=N/NC(=O)Cc1cc(=O)[nH][nH]1 has an activation of -1.77%.
For CC(C)Oc1c(Br)cc(Br)cc1/C=N/NC(N)=S, the activation was 22.7% (active).
Work on O=C(NCc1ccc(F)cc1)c1cc(C2CCCCN2C(=O)c2cccs2)on1 (configuration not stated) yielded an activation of -0.1%.
CC(C)c1ccc(CC(=O)N2CCC2(C)C(=O)NS(=O)(=O)c2ccc(C(C)(C)C)cc2)cc1 (configuration not stated) was tested, and the activation was 0.36%.
In the case of CN(C)C(=O)c1cccc(-c2cnc3c(NC=O)cc(-c4ccc(C(=O)N5CCOCC5)cc4)cn23)c1, the activation is reported as 3.87%.
O=C(NCc1ccc(F)cc1)c1cc(C2CCCCN2C(=O)c2ccccn2)on1 (configuration not stated) showed an activation of 1.1%.
O=C(Nc1ccc2oc(-c3ccccc3F)nc2c1)c1ccco1 showed an activation of -1.85%.
CCCNC(=O)C1(C)CCCN(C(=O)c2cccc(OC(C)=O)c2C)C1 (configuration not stated) gave an activation of -0.89%.
With CC(C)CNC(=O)C1(C)CCCN1C(=O)CSc1ccccc1 (configuration not stated) the activation was -1.48%.
